# From PubChem BioAssay AID493197 (Broad Institute, 2011)
# Entries with a potency or affinity are not part of this list. Inconclusive results are not listed. A number with no mark means an inactive call. No rule for the calls is given here.
# Assay: anti-trypanosomal activity in host cells – cell-based, plate reader, dry powder, set 3, dose response (AID 493197)
# Conditions: intracellular Trypanosoma cruzi in host cells; series mostly up to 19.5 µM; activity change, negative = inhibition: at the top concentration
row,Compound,"activity change, negative = inhibition [%]"
1,CCNC(=O)C1CCCN(C(=O)c2cc(OC)c(OC)c(OC)c2)CC1 (configuration not stated),-5.26
2,CCNC(=O)C1(C)CCN(C(=O)c2ccc(OC)c(OC)c2)C1 (configuration not stated),-4.33
3,CCCNC(=O)C1(C)CCN(C(=O)Cc2ccc(OC)c(OC)c2)C1 (configuration not stated),-38.6
4,CCCNC(=O)C1(C)CCCN(C(=O)c2ccc(OC(F)F)cc2)C1 (configuration not stated),1.44
5,COCCNC(=O)C1(C)CCCN(C(=O)c2ccc(OC)c(OC)c2)C1 (configuration not stated),-1.31
6,COc1ccc(CN2CCC(C(=O)NC3CCCC3)CC2)cc1OC,-40.9
7,COc1cc2c(cc1OC)C(C)N(CCC(N)=O)CC2 (configuration not stated),-16.1
8,CCCNC(=O)C1(C)CCCN(C(=O)Cc2ccc(OC)c(OC)c2)C1 (configuration not stated),24.1
9,COCCNC(=O)C1(C)CCCN(C(=O)c2cc(OC)c(OC)c(OC)c2)C1 (configuration not stated),14.9
10,CCNC(=O)C1(C)CCCN(C(=O)Cc2ccc(OC)c(OC)c2)C1 (configuration not stated),19.3
11,COc1ccc(CCN2CC(C(=O)NCc3ccc(F)cc3)CC2=O)cc1OC (configuration not stated),-13.9
12,COc1ccc(CCNC(=O)C2CCCCC2)cc1OC,-18
